From PubChem BioAssay AID1159580 (chemical genetic matrix, 2015)
“And” between values parts separate entries of the source, which are not always exact repeats. Equal entries are not always repeated. The whole screen tested about 5,500 compounds, of which about 2,000 (36%) were called active. Inconclusive results (about 18%) are left out. No stated cut-off is given here; in the data, active means normalized growth mostly below about 0.91 (no sharp cut-off); inconclusive means no clear call, values can overlap the other calls; inactive means mostly above about 0.92. Some of the results follow.

Assay: chemical genetic growth profiling, strain panel (AID 1159580);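 further: tested at 20 µM; growth read once vehicle control cultures reached saturation at 30 °C; 1 = growth at the plate median or of vehicle wells; lower values mean less growth of the strain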
Conditions: S. cerevisiae deletion strains, growth OD

Measured: normalized growth

Nc1ccc(S(=O)(=O)Nc2ccnn2-c2ccccc2)cc1
inactive: locus YAL013W, strain DEP1, active compounds read low 1.04 | locus YAL021C, strain ccr4, active compounds read low 0.986 | locus YAL026C, strain drs2, active compounds read low 0.977 | locus YAL030W, strain snc1, active compounds read low 1.01 | locus YAL040C, strain CLN3, active compounds read low 1.02 | locus YBL061C, strain skt5, active compounds read low 1.01 | locus YBR009C, strain hhf1, active compounds read low 1.01 | locus YBR021W, strain FUR4, active compounds read low 0.994 | locus YBR023C, strain chs3, active compounds read low 0.999 | locus YBR171W, strain sec66, active compounds read low 0.993 | locus YBR229C, strain ROT2, active compounds read low 1.01 | locus YBR231C, strain swc5, active compounds read low 1.01 | locus YBR279W, strain paf1, active compounds read low 0.996 | locus YCL011C, strain gbp2, active compounds read low 0.982 | locus YCL016C, strain dcc1, active compounds read low 0.999 | locus YCL029C, strain bik1, active compounds read low 0.995 | locus YCL061C, strain MRC1 (second series), active compounds read low 1.02 | locus YCL061C, strain MRC1, active compounds read low 0.997 | locus YCL069W, strain vba3, active compounds read low 0.991 | locus YCR088W, strain abp1, active compounds read low 0.982 | locus YDL005C, strain med2, active compounds read low 0.98 | locus YDL035C, strain GPR1, active compounds read low 0.999 | locus YDL040C, strain nat1, active compounds read low 0.993 | locus YDL074C, strain BRE1, active compounds read low 1.02 | locus YDL101C, strain DUN1, active compounds read low 1.02 | locus YDL134C, strain PPH21, active compounds read low 0.995 | locus YDL185W, strain tfp1, active compounds read low 1 | locus YDL192W, strain arf1, active compounds read low 0.995 | locus YDR001C, strain nth1, active compounds read low 0.994 | locus YDR069C, strain doa4, active compounds read low 0.999 | locus YDR101C, strain arx1, active compounds read low 1.01 | locus YDR137W, strain rgp1, active compounds read low 0.938 | locus YDR150W, strain NUM1, active compounds read low 1.02 and 1.01 | locus YDR159W, strain sac3, active compounds read low 1.02 | locus YDR162C, strain NBP2, active compounds read low 0.999 | locus YDR195W, strain ref2 0.961 | locus YDR297W, strain sur2, active compounds read low 0.998 | locus YDR318W, strain mcm21, active compounds read low 0.99 | locus YDR334W, strain swr1, active compounds read low 0.95 | locus YDR335W, strain msn5, active compounds read low 0.998 | locus YDR363W, strain ESC2, active compounds read low 1.01 | locus YDR388W, active compounds read low 1 | locus YDR392W, strain spt3, active compounds read low 0.96 | locus YDR502C, strain sam2, active compounds read low 1.03 | locus YEL003W, strain gim4, active compounds read low 0.986 | locus YEL037C, strain rad23, active compounds read low 0.991 | locus YEL061C, strain CIN8 (second series), active compounds read low 0.992 | locus YEL061C, strain CIN8, active compounds read low 1.01 | locus YER002W, strain NOP16, active compounds read low 1.01 | locus YER015W, strain faa2, active compounds read low 0.997 | locus YER016W, strain bim1, active compounds read low 1.01 | locus YER110C, active compounds read low 0.993 | locus YER111C, strain swi4, active compounds read low 1.01 | locus YER155C, strain BEM2 (second series), active compounds read low 1 | locus YER155C, strain BEM2, active compounds read low 1.01 | locus YER167W, strain BCK2, active compounds read low 1 | locus YFR010W, strain ubp6, active compounds read low 0.986 | locus YGL078C, strain dbp3, active compounds read low 0.999 | locus YGL086W, strain mad1, active compounds read low 1 | locus YGL167C, strain pmr1, active compounds read low 1 | locus YGL173C, strain kem1, active compounds read low 0.986 | locus YGL227W, strain vid30, active compounds read low 0.998 | locus YGL240W, strain doc1, active compounds read low 1.02 | locus YGL248W, strain PDE1, active compounds read low 1.01 | locus YGL253W, strain hxk2, active compounds read low 0.988 | locus YGR135W, strain pre9, active compounds read low 0.994 | locus YGR229C, strain SMI1, active compounds read low 1.03 | locus YGR252W, strain gcn5, active compounds read low 0.958 | locus YHR013C, strain ard1, active compounds read low 1.04 | locus YHR027C, strain rpn1, active compounds read low 0.987 | locus YHR030C, strain SLT2, active compounds read low 1.01 and 0.958 | locus YHR079C, strain IRE1 (second series), active compounds read low 0.994 | locus YHR079C, strain IRE1, active compounds read low 0.967 | locus YHR094C, strain hxt1, active compounds read low 0.988 | locus YHR129C, strain ARP1, active compounds read low 1.01 | locus YHR142W, strain chs7, active compounds read low 0.965 | locus YHR200W, strain rpn10, active compounds read low 0.991 | locus YIL066C, strain RNR3, active compounds read low 1.02 | locus YIL073C, strain SPO22, active compounds read low 0.972 | locus YIL125W, strain kgd1, active compounds read low 1 | locus YIR030C, strain dcg1, active compounds read low 0.993 | locus YJL092W, strain hpr5, active compounds read low 0.984 | locus YJL095W, strain BCK1 (second series), active compounds read low 0.996 | locus YJL095W, strain BCK1, active compounds read low 1.05 and 0.981 | locus YJL115W, strain asf1, active compounds read low 0.965 | locus YJL129C, strain trk1, active compounds read low 0.991 | locus YJL134W, strain LCB3, active compounds read low 1 | locus YJL154C, strain vps35, active compounds read low 0.979 | locus YJL164C, strain tpk1, active compounds read low 0.994 | locus YJL166W, strain qcr8, active compounds read low 1.01 | locus YJL168C, strain set2, active compounds read low 0.996 | locus YJL187C, strain SWE1 (second series), active compounds read low 1.02 | locus YJL187C, strain SWE1, active compounds read low 1 | locus YJR043C, strain POL32, active compounds read low 1 | locus YJR066W, strain TOR1, active compounds read low 0.888
